# Source: PMC4336329 (PLoS ONE, 2015)
# Screen size: about 310,000 compounds; about 2,200 (0.71%) showed an effect of 50% or more. The effect is printed as a negative number. Many of the other results were omitted from the sample, so strong results are more common in it than they were.
# Target: human ether-à-go-go-related gene (hERG) potassium channel (human, UniProt Q12809)
# Assay: primary screen, population patch clamp on CHO cells stably expressing hERG; higher = less effect of the substance
# Protocol: Briefly, Chinese hamster ovary (CHO) cells stably expressing the hERG channel were dislodged from tissue culture flasks and dispensed into PPC plates. […] During the recording, background leak currents were estimated by a 100 ms step to -80 mV from an initial holding potential of -70 mV and subtracted from the subsequent current measurement. The campaign was conducted in two phases using slight differences in recording protocol. In the first phase, the initial voltage pulse used a 100 ms step to -30 mV from a holding potential of -70 mV, a 2 s conditioning step to +25 mV, and a 2 s test step to -30 mV. During the second phase of the screen, the potential during the conditioning step was raised to +45 mV. In both phases of the campaign, a secondary voltage pulse was applied using the same parameters as the second phase initial pulse. The initial and secondary pulses were applied in the absence of compound, and upon application of 1 μM and 10 μM test concentrations. Small molecule effects on hERG current density were quantified by […].
# Chain of human ether-à-go-go-related gene (hERG) potassium channel (Q12809 whole entry, looked up): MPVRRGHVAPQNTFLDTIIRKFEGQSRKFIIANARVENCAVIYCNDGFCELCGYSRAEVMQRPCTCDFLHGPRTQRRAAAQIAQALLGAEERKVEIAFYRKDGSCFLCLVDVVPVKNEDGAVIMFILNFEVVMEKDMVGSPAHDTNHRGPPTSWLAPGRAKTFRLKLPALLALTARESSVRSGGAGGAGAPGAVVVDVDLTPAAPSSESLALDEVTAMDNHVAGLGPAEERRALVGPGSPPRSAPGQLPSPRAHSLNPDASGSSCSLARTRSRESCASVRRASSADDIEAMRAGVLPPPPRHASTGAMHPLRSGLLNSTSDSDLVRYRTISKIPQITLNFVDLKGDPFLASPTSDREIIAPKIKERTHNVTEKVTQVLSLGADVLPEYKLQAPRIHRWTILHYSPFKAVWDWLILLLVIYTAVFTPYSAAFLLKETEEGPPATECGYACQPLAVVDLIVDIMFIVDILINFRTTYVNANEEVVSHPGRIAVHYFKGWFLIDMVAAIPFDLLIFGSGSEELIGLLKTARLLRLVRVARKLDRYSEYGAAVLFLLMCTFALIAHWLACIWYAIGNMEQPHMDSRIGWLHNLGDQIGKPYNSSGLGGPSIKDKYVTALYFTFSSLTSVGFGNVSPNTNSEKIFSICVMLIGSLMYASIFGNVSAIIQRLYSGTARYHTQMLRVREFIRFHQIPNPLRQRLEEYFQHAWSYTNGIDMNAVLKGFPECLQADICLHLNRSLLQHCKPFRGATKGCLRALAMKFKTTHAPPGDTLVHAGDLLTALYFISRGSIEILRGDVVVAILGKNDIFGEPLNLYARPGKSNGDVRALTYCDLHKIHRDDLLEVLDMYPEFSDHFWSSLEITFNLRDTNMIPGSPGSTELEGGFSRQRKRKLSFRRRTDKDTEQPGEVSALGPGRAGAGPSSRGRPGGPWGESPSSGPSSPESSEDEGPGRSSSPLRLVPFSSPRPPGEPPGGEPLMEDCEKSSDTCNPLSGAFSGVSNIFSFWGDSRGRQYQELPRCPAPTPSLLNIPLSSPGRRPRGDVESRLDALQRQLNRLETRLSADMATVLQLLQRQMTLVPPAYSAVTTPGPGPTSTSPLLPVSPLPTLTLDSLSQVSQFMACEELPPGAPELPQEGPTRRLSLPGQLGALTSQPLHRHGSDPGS
row,SMILES,"hERG current change (%, negative = inhibition) at 1uM"
1,CCOCCCNS(=O)(=O)c1ccc2c(c1)oc(=O)n2CC(=O)OCC,10.3%
2,C=CCNc1nc(N2CCCC2)nc2ccccc12,-66%
3,Cc1ccc(CNC(=O)c2ccc(N3CCC4(CC3)CC(c3cccc(Br)c3)=NO4)c(NC(=O)c3cccc(C)c3)c2)cc1,8.49%
4,O=C(NC1CCCCCC1)c1cc2c(=O)n3ccccc3nc2s1,8.59%
5,c1coc(CNc2ncnc3sc4c(c23)CCCCC4)c1,-16%
6,C=C(C)COc1ccc(-c2nc(N)ncc2Oc2ccc(OC)cc2)c(O)c1,-5.45%
7,O=C(CN1CCN(CCC(=O)Nc2ccccc2F)CC1)Nc1ccc(F)cc1,-78.3%
8,Cc1ccccc1Cn1c(=O)n(CCC(=O)NCc2ccc3c(c2)OCO3)c(=O)c2ccccc21,16.7%
9,COc1ccc(OCC(O)CN(C)C(=O)/C=C/c2cccc([N+](=O)[O-])c2)cc1 (centres unmarked),-56.7%
10,CSc1ccc(-c2nc3cnccn3c2Nc2ccc3c(c2)OCO3)cc1,9.9%
11,Cc1ccc(C(=O)N/C(=C/c2cccs2)C(=O)N2CCCCCC2)cc1,-13.9%
12,O=C1OC(c2ccccc2)c2ccccc21 (centres unmarked),9.85%
13,Cc1cnc(C(=O)NC2CC(C)(C)Cc3c2cnn3-c2cccc(F)c2)cn1 (centres unmarked),3.82%
14,CCOC(=O)N1CCN(Cc2nc(N)nc(Nc3ccc(OC)cc3)n2)CC1,-9.74%
15,COc1ccccc1CCCNC(=O)C1CCC(=O)N(CCc2ccc(Cl)cc2)C1 (centres unmarked),-3.88%
16,Cc1cccc(C)c1NC(=O)CSc1nc2[nH]c(=O)cc(O)c2s1,4.15%
17,CN1CCN(NC(=O)CN(C)S(=O)(=O)c2cc(Cl)ccc2Cl)CC1,6.96%
18,Cc1onc(-c2ccccc2Cl)c1C(=O)OCc1nnc(-c2ccccc2)o1,3.84%
19,O=C(c1ccc(OC2CCN(CCCc3ccccc3)CC2)cc1)N1CCCC1,-55.2%
20,O=C(c1cc(F)c(F)cc1Cl)N1CCN(c2ccc([N+](=O)[O-])c3ncccc23)CC1,-53.6%
21,CCOC(=O)C1=C(c2ccccc2)NC(=O)N(C(C)=O)C1c1cccc([N+](=O)[O-])c1 (centres unmarked),10.2%
22,COc1cc2c(cc1OC)CN(S(C)(=O)=O)CC2,16.5%

row,SMILES,"hERG current change (%, negative = inhibition) at 1uM"
1,COc1cccc(C(=O)NC2CC3CCCC(C2)N3S(=O)(=O)c2ccccc2)c1 (centres unmarked),-8.93%
2,Cc1cc(C(=O)N2CCN(c3ccc([N+](=O)[O-])cc3)CC2)c(C)o1,-35.1%
3,O=[N+]([O-])c1cccc2c(N3CCCC3)ccnc12,-84.4%
4,COc1cccc(CN2CCCC(C(=O)Nc3ccc(-c4cscn4)cc3)C2)c1 (centres unmarked),-10.8%
5,Cc1sc(-c2ccccn2)nc1OC(=O)c1ccc(F)cc1F,16.2%
6,Cc1cccc(-n2c(SCC(=O)N(C)C3CCS(=O)(=O)C3)nc3ccccc3c2=O)c1C (centres unmarked),13.9%
7,Cl.O=C(NCCN1CCOCC1)c1ccc(Cl)c(S(=O)(=O)N2CCCCCC2)c1,-10.3%
8,Cc1ccc(C#CC[N+]2(C)CCCCC2)cc1.[Br-],14.2%
9,Cc1cc(C=C(C#N)C#N)ccc1N1CCCC1,-68.6%
10,CCCN1Cc2cccc(C(=O)NCc3ccc(C)cc3)c2C1=O,-4.32%
11,Cc1noc(N)c1C(=O)Nc1ccc(C(C)(C)C)cc1,-5.42%
12,CC(=O)c1ccccc1NC(=O)COC(=O)c1ccc2c(c1)nc(C)n2-c1ccccc1,20.6%
13,COC(=O)Cc1c(O)ccn(Cc2ccccc2OC)c1=O,10.5%
14,NC(=O)CCCn1c(C(=O)c2cc(Cl)c(N)c(Cl)c2)c2ccc(C(F)(F)F)cc2[n+]1[O-],5.14%
15,O=C(CN1CCOCC1)Nc1ccc([N+](=O)[O-])cc1Br,-11.7%
16,O=C(OCc1cccnc1)C1=Cc2ccccc2OC1,-73%
17,CCN(CC)S(=O)(=O)c1cccc(C(=O)Nc2ccccc2)c1,-0.175%
18,Cc1n(C)c2cc(Cl)ccc2[n+]1Cc1ccccc1.[I-],4.11%
19,CC(=O)c1ccc(S(=O)(=O)N2CCN(c3ccccc3F)CC2)cc1,8.26%
20,O=C(c1ccc(OC2CCN(C/C=C/c3ccc(F)cc3)CC2)cc1)N1CCCCC1,-19.2%
21,CN(Cc1ccc(F)cc1)C(=O)c1ccc(NC(=O)CC2SC(N3CCCC3)=NC2=O)cc1 (centres unmarked),8.82%
22,CCN(CC)CCNC(=O)c1[nH]c2ccc(OCc3ccccc3)cc2c1C,-61.3%
